# Assay outcomes as filed in PubChem BioAssay.
# MsrA inh: inhibits bovine methionine sulfoxide reductase A; purified bovine MsrA, absorbance read-out; inhibition, % at 15.5 µM; 0.75% of 360,000 active; AID 651718; in the data active = inhibition above about 4.5%
# PG9 Ab binder: small molecules binding HIV-1 gp120 antibody PG9; TR-FRET gp120-PG9 antibody binding; inhibition, % at 6.7 µM; 0.43% of 360,000 active; in the data active = inhibition above about 8.5%
# rCAG RNA binder: molecules binding r(CAG) RNA repeats; r(CAG) RNA repeat, TO-PRO-1 dye displacement fluorescence; inhibition, % at 3 µM; 1.3% of 370,000 active;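 active = inhibition above the plate cutoff, the mean of all test compounds on that plate plus 3 SD, cut at about 35% in these data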;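 also: higher means more dye released from RNA so lower well fluorescence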
# HGIII-sPLA2 inh: Inhibits HGIII-sPLA2 liposome hydrolysis, primary screen. Q9NZ20. QFRET BODIPY PC-A2 liposome hydrolysis, fluorescence. inhibition, % at 12.2 µM. 0.56% of 370,000 active;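 active = inhibition above mean plus 3 SD of compounds lying within the high and low control bounds, cut at about 19% in these data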
# Target sequence (Q9NZ20 whole entry, looked up): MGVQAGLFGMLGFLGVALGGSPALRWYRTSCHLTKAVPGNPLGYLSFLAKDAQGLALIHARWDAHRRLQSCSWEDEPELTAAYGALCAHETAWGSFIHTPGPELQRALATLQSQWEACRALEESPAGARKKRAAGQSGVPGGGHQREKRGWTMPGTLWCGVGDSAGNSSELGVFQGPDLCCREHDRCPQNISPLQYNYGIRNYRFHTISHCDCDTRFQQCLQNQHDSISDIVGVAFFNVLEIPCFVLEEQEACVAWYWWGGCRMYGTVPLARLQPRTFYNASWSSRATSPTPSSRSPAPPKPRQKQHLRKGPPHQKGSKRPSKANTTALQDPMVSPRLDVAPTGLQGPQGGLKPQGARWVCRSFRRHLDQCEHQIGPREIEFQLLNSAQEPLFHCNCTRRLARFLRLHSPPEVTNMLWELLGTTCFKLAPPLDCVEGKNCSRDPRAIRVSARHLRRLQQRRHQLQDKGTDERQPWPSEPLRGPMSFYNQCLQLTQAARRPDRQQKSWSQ
# bovine MsrA act: activates bovine MsrA enzyme | 0.3% of 360,000 active | purified bovine MsrA, absorbance read-out | activation, % at 10.6 µM; in the data active = activation above about 7.5%
# Numbers stand for hits; 0 = inactive; - = not tested or not shown. Rows were chosen to be rich in hits. Some 3.2% of all compounds tested hit in one or more screens of this group.
SMILES,MsrA inh,PG9 Ab binder,rCAG RNA binder,HGIII-sPLA2 inh,bovine MsrA act
COc1ccc(Oc2c(C)oc3c(CN(C)C)c(O)ccc3c2=O)cc1,0,0,0,0,0
N=c1c2c(ccn1CCCCc1ccccc1)Oc1ccc3ccccc3c1C2c1ccccc1 (centres undefined),-,-,-,0,-
COC[C@H]1CCCN1c1ccc2c(c1)O[C@H]1CCN(C1)S2(=O)=O,-,-,0,0,-
O=C(CCS(=O)(=O)c1ccccc1)Nc1cc(Cl)ccc1F,-,-,0,0,-
O=C(O)CCCN1C(=O)/C(=C\c2ccccc2OCc2ccccc2)SC1=S,0,0,52,0,0
COc1ccc(C2CC(=O)C(c3ccc(C)cc3)=CN2Cc2ccccc2)cc1 (centres undefined),0,0,0,0,-
CCc1cc(C(=O)c2ccc(C)cc2)c(NC(=O)CCl)s1,0,0,0,0,0
O=C1CCCc2nc(N3CCN(c4ccccc4)CC3)ncc21,0,0,0,0,0
Cc1ccc(-c2csc(NS(=O)(=O)c3cccc(F)c3)n2)o1,0,0,71.1,0,0
COC(=O)[C@]12C[C@H](CC(=O)NCCCCc3ccccc3)C(=O)N(Cc3ccc(Cl)cc3Cl)C1=C[C@H](COCc1ccccc1)O[C@@H]2C,-,-,0,0,-
COc1ccc(/C=N/NC(=O)c2nnn(-c3nonc3N)c2-c2cccs2)cc1OC,4.6,0,0,0,0
CN1CCN(C(c2ccc(Br)cc2)c2cc(Cl)c3cccnc3c2O)CC1 (centres undefined),0,0,0,20.3,0
O=C(NC1CCCC1)c1nc(-c2ccco2)oc1-c1ccccc1,0,0,35.2,0,-
Cc1cc(C)c(C#N)c(SCC(=O)Nc2ccccc2C)n1,0,0,0,0,0
O=C([C@@H]1C[C@H]1c1ccccc1)N1CC[C@H]2[C@H](CCCN2Cc2ccc(F)cc2)C1,-,-,0,0,-
CCN(Cc1cn(Cc2ccc(C)cc2)nn1)S(=O)(=O)c1ccccc1Br,-,-,0,0,-
CCCNC(=O)C1(C)CCN(Cc2ccc(-n3ccnc3)cc2)C1 (centres undefined),0,0,0,0,0
COc1cc(C(=O)NCc2ccncc2)cc(OC)c1OC,0,0,0,0,0
O=C1CCCc2oc3c(cc(NS(=O)(=O)c4ccc5c6c(cccc46)C(=O)N5)c4ccccc43)c21,0,0,45.9,0,0
Cc1ccccc1NC(=O)CSc1nc(N)c(C#N)c(-c2cccs2)c1C#N,0,72.2,0,0,0
C/C(CC(=O)Nc1ccc(Cl)c(C(F)(F)F)c1)=N\NC(=O)c1cc2ccccc2cc1O,0,0,50.7,0,0
COC(=O)[C@]12C[C@H](CC(=O)NCc3ccc(C)o3)C(=O)N(CCc3ccc(OC)c(OC)c3)C1=C[C@H](C1CCCC1)O[C@@H]2C,-,-,0,0,-
Cc1c(Cc2ccccc2)c(=O)oc2c(C)c(OCc3nn[nH]n3)ccc12,0,0,59,0,0
Cc1ccc(Oc2ccc3c(c2)C(=O)N(c2ccc(S(=O)(=O)Nc4nccs4)cc2)C3=O)cc1,0,0,61,0,0
CN(CCO)c1ccc(C=NNc2ccc([N+](=O)[O-])cc2S(=O)(=O)Nc2ccccc2C(=O)O)cc1,0,0,90.8,0,0
SMILES,MsrA inh,PG9 Ab binder,rCAG RNA binder,HGIII-sPLA2 inh,bovine MsrA act
COc1ccc([C@H]2CC(=O)C=C(/C=C/c3ccccc3)C2)cc1OC,4.6,0,0,0,0
CCS(=O)(=O)N1CCN(c2ccc([N+](=O)[O-])c(NC(C)c3ccccc3)c2)CC1 (centres undefined),7.3,0,0,0,0
CN(Cc1ccco1)C(=O)CN1C(=O)C2(OCCCO2)c2ccccc21,-,-,0,0,-
Cc1cc(C(=O)N/N=C/C=C/c2ccc3c(c2)OCO3)n[nH]1,8.9,0,0,0,0
Cc1nc2c(C(=O)NCc3ccc(F)cc3)c[nH]n2c(=O)c1Cl,0,0,45.5,0,0
COC(=O)C1CN(CCc2ccccc2)CCS(=O)(=O)N1Cc1ccccc1 (centres undefined),-,-,0,0,-
N=C1/C(=C\c2ccc(OC(=O)c3ccccc3)cc2)C(=O)N=C2SC(N3CCOCC3)=NN12,0,0,42.4,0,0
COc1cc(NC(=O)c2cc3ccccc3cc2O)c(OC)cc1Cl,0,0,47.0,0,0
Clc1ccc(-c2cc(-c3nnc4sc(Cc5cccs5)nn34)[nH]n2)cc1,-,-,0,0,-
COc1ccc2[nH]c(C(=O)O)c(NC(=O)c3cc(OC)c(OC)c(OC)c3)c2c1,0,0,0,0,0
CCc1cc2cc(C)c(C)cc2nc1SCC(=O)Nc1cc(C)on1,0,0,0,0,0
COc1cc(NC(=O)C2CCN(c3nnc(-n4cccc4)s3)CC2)cc(OC)c1,-,-,0,0,-
COc1ccc(-c2nc3cc(C)c(Br)c(C)n3c2Cc2ccccc2C(F)(F)F)cc1OC,0,0,0,0,0
COc1ccc(/C=N/N=C(\N)c2nonc2N)cc1OC,4.6,0,0,0,0
O=C(O)c1ccccc1NS(=O)(=O)c1ccc(N/N=C/c2cccc(O)c2O)c([N+](=O)[O-])c1,0,0,91.6,0,0
